Assay outcomes (PubChem)
hERG WT inh: blocks the wildtype human KCNH2 potassium channel. activity change, % at 1.84 µM. 0.37% of 340,000 active. U2OS, BacMam KCNH2, thallium flux FluxOr; hits give low values. Q12809;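 active = maximum activity change below -70%; inconclusive = maximum activity change between -70% and -50%; inactive = maximum activity change above -50%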; note: % is set by controls: 0 for no effect and ±100 for the full control effect
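U2OS cells transduced with wild-type KCNH2 virus are loaded with FluxOr dye for 45 min, and thallium flux is measured in kinetic reads before and after stimulation buffer. Rate constants are normalized to DMSO controls.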
KB-3-1 cytotox: kills parental KB-3-1 adenocarcinoma cells; KB-3-1 viability, CellTiter-Glo ATP luminescence, 72 h; Potency, µM (top dose mostly 46.1 µM), most hits filed as cytotoxic; 1.4% of 400,000 active; note: potency is the fitted concentration of half-maximal effect; % is set by controls: 0 for no effect and ±100 for the full control effect; nearly all actives have a fitted effect of over 60% in size
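Here the drug-naive KB-3-1 line serves as comparator for MDR sub-line selectivity; cells received compound titrations, 72 h at 37 °C, then CellTiter-Glo readout.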
MCF10A rereplic: induces DNA re-replication in MCF 10a normal breast cells. MCF 10A DNA re-replication, Hoechst nuclear intensity, 48 h. Potency, µM (titrated, usually from 46.1 µM), for the others: at the highest dose activity, positive = re-replication, actives largely listed as activators. 2.9% of 350,000 active. AID 624296; note: potency is the fitted concentration of half-maximal effect; % of control where 0% means no effect; nearly all actives have a fitted effect of over 50% in size
KCNH2 3.1 block: inhibitors of human KCNH2 3.1 potassium channel isoform; U2OS KCNH2 3.1, thallium flux FluxOr; hits give low values; activity change, % (tested at about 1.8 µM); 0.95% of 340,000 active;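 active = maximum activity change below -70%; inconclusive = maximum activity change from -70% to -50%; inactive = maximum activity change above -50%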;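 note: thallium influx rate constant from kinetic fluorescence after stimulation buffer; % is set by controls: 0 for no effect and ±100 for the full control effect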
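Measured as rate of thallium-driven FluxOr signal in transduced U2OS cells carrying the 3.1 channel, read kinetically for 2 min upon stimulation; values are rate constants scaled to DMSO control wells.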
KB-V1 cytotox: KB-V1 MDR subline cytotoxicity; AID 1347076; KB-V1 MDR cells viability, CellTiter-Glo, 72 h; Potency, µM (top dose mostly 46.1 µM), actives largely listed as cytotoxic; 3.4% of 400,000 active; note: potency is the fitted concentration of half-maximal effect; % is set by controls: 0 for no effect and ±100 for the full control effect; nearly all actives have a fitted effect of over 60% in size
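In this primary screen, KB-V1 cells overexpressing P-gp are incubated with library compounds (lowest to highest concentration) for 72 h at 37 degrees C before a luminescent ATP viability read.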
SW480 rereplic: induces DNA re-replication in SW480 colon adenocarcinoma cells | SW480 DNA re-replication, Hoechst DNA content imaging, 48 h | Potency, µM (series often up to 46.1 µM), without a hit: at the top dose re-replication activation, most hits filed as activators | 1.8% of 340,000 active | AID 624297; note: potency is the fitted concentration of half-maximal effect; % of control where 0% means no effect; nearly all actives have a fitted effect of over 55% in size
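SW480 cells exposed to compounds for 48 hr at 37 C, 5% CO2, then Hoechst-stained 40 min. Nuclear DNA content imaged by fluorescence scanning (405 nm excitation, 500-530 nm emission); re-replication scored as increased high-intensity nuclei.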
Active calls of the source: *; i = inactive; u = inconclusive; x = no result given; ! = not active in a repeat. The list is not random: actives were taken first. Their share in the collection is about 7.6%. Unless noted, calls come from the whole dose curve; as a rule, active = well fitted curve in the direction sought with a large enough effect; inconclusive = small, poorly fitted or top-dose-only effect, or another doubt; inactive = no such curve, though single readings can be large; an effect the other way counts as inactive or inconclusive.

SMILES	hERG WT inh	KB-3-1 cytotox	MCF10A rereplic	KCNH2 3.1 block	KB-V1 cytotox	SW480 rereplic
Cc1ccc(C)c(CN2C(=O)c3ccccc3S(=O)c3ccc(C(=O)N4CCN(c5ccccn5)CC4)cc32)c1 (stereo unspecified)	i	10µM*	u	0	u	20%
COc1ccc(N2CCN(Cc3nc(N)nc(Nc4ccccc4OC)n3)CC2)cc1	-7	i	9%	-27	i	3%
CCCN1CCN(C(=S)Nc2ccccc2C(F)(F)F)CC1	2	21µM*	24%	-3	3.3µM*	-1%
CCc1ccccc1N(C)C(=O)Cn1cnc2sc(C)c(S(=O)(=O)N3CCC(C)CC3)c2c1=O	x	i	x	x	i	x
Cc1ccc(-c2n[nH]c(Cc3ccccc3)n2)cc1	2	i	-5%	-3	i	-6%
Nc1c(Cl)ncnc1N/N=C/c1ccnc2ccccc12	-4	i	14%	-13	u	17%
CCOC(=O)C1=C(c2ccccc2)NC(=S)NC1c1ccc(C)c([N+](=O)[O-])c1 (stereo unspecified)	-3	i	u	7	2.9µM*	u
Oc1c(C(Nc2cccc(C(F)(F)F)c2)c2cccnc2)ccc2cccnc12 (stereo unspecified)	5	i	u	x	i	u
CC(C)OCCCn1c(=NC(=O)c2cccs2)c(C#N)cc2c(=O)n3ccccc3nc21	-2	i	12µM*	-25	u	21µM*
Cc1c(/C=N/NC(=O)CNc2ccccc2)c2ccccn2c1C(=O)c1ccccc1	23	u	u	-6	3.7µM*	-14%
COc1ccc2c(c1)c(/C=C/c1cc[n+](C)cc1)cn2C	-4	16µM*	-8%	9	u	0%
COCCNC(=O)C1CCN(S(=O)(=O)N2CCC3(CC2)OCCO3)CC1	-8	i	-5%	-200*	i	-5%
COc1ccc2ccccc2c1C=NN1CCCCC1	-3	i	x	-3	i	x
CC(=O)NS(=O)(=O)c1cccnc1Nc1cccc(Cl)c1C	-18	i	-2%	2	i	0.52µM*
COc1ccc(OC(C)C(=O)Nc2cccc([N+](=O)[O-])c2)cc1 (stereo unspecified)	-12	i	-43%	-9	16µM*	-149%
O=C(Nc1cccc(NC(=O)c2ccco2)c1)c1ccc2c(c1)OCO2	21	i	-26%	-1	13µM*	0%
COc1cc2c(cc1OC)C(C)N(C(=O)c1cc3c(s1)-c1ccccc1OC3)CC2 (stereo unspecified)	-7	u	u	-1	u	13%
COc1cccc(NC(=O)N2CCCC(C(=O)Nc3ccccc3OC)C2)c1 (stereo unspecified)	-2	i	-1%	-16	21µM*	4%
COc1ccc(CCNc2ncnc3nc[nH]c23)cc1	x	i	x	x	i	x
COc1ccc(/C=C/C(=O)c2ccc(C(=O)/C=C/c3ccc(OC)c(OC)c3)cc2)cc1OC	0	u	6.5µM*	-26	i	8.2µM*
Cc1ccc(-n2ncc(C(=O)NCCCN3CCN(C)CC3)c2C2CCN(C(=O)OC(C)(C)C)CC2)c(C)c1	x	i	x	x	i	x
COc1ccccc1C1NC(=O)c2ccccc2O1 (stereo unspecified)	11	i	u	6	i	-4%
COc1ccc(CC(=O)Nc2c3c(nn2-c2cccc(Cl)c2)CS(=O)(=O)C3)cc1	-14	i	23%	-11	16µM*	-4%
COc1ccc(NS(=O)(=O)c2ccc(C)c(C(=O)OC(C)C(=O)N3CCOCC3)c2)cc1 (stereo unspecified)	-5	i	-3%	1	i	70%
CCn1c(=O)[nH]c(=O)c2c(N)c(C(=O)c3ccccc3OC)sc21	-16	i	1%	-17	23µM*	-32%
